Measurements as given in the supplement of paper PMC9023506.
Structures can show the parent of a compound that is named as a salt.

tested on: Danio rerio larvae (5 dpf); test: startle response to 20-s acoustic pulses, difference vs DMSO (percentage points (treated minus DMSO)); higher = more of the behaviour than the DMSO vehicle control; settings: 10 µM; exposure time: 3 h pre-incubation + 3 h imaging
Method: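 5-dpf wild-type zebrafish larvae were imaged in 96-well plates. They were treated with 190 Tocris FDA-approved drugs at 10 µM (1 µl/ml DMSO) for 3 h before and 3 h during imaging at 28.5 °C, 48 larvae per drug. Automated image analysis gave % time moving and optomotor responses. Values are drug group mean minus DMSO vehicle mean (n=844), in percentage points, for 10 behaviours.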

SMILES	startle response to 20-s acoustic pulses
Nc1nc(NC2CC2)c2ncn([C@H]3C=C[C@@H](CO)C3)c2n1 [Abacavir hemisulfate]	6.56
N#Cc1ccc(C(c2ccc(C#N)cc2)n2cncn2)cc1 [Letrozole]	5.37
CS(=O)(=O)CCNCc1ccc(-c2ccc3ncnc(Nc4ccc(OCc5cccc(F)c5)c(Cl)c4)c3c2)o1 [Lapatinib]	-0.481
CCCCC1=NC2(CCCC2)C(=O)N1Cc1ccc(-c2ccccc2-c2nnn[nH]2)cc1 [Irbesartan]	1.39
CCOC(=O)[C@H](CCc1ccccc1)N[C@@H](C)C(=O)N1[C@H](C(=O)O)C[C@@H]2CCC[C@@H]21 [Ramipril]	-1.54
COc1cc(N)c(Cl)cc1C(=O)NC1CCN(CCCOc2ccc(F)cc2)CC1OC (stereo not given) [Cisapride]	-0.377
OCCOCCN1CCN(C2=Nc3ccccc3Sc3ccccc32)CC1 [Quetiapine hemifumarate]	-1.65
CN(CCOc1ccc(CC2SC(=O)NC2=O)cc1)c1ccccn1 (stereo not given) [Rosiglitazone]	-1.12
CC(C)n1c(/C=C/C(O)CC(O)CC(=O)O)c(-c2ccc(F)cc2)c2ccccc21 (stereo not given) [Fluvastatin sodium]	1.71
COc1cc2nc(N3CCN(C(=O)c4ccco4)CC3)nc(N)c2cc1OC [Prazosin hydrochloride]	5.19
NS(=O)(=O)Cc1noc2ccccc12 [Zonisamide]	8.21
Clc1ccc2nsnc2c1NC1=NCCN1 [Tizanidine hydrochloride]	-1.69
CC(C)N(CCCCOCC(=O)NS(C)(=O)=O)c1cnc(-c2ccccc2)c(-c2ccccc2)n1 [Selexipag]	-1.31
CCOc1cc(CC(=O)N[C@@H](CC(C)C)c2ccccc2N2CCCCC2)ccc1C(=O)O [Repaglinide]	-5.51
NS(=O)(=O)c1cc2c(cc1Cl)NC(C1CC3C=CC1C3)NS2(=O)=O (stereo not given) [Cyclothiazide]	-0.96
CC(c1cc2ccccc2s1)N(O)C(N)=O (stereo not given) [Zileuton]	-2.9
CCN(CC)CCNC(=O)c1c(C)[nH]c(/C=C2\C(=O)Nc3ccc(F)cc32)c1C [Sunitinib malate]	-2.32
Cc1cc(C2CCCCC2)n(O)c(=O)c1 [Ciclopirox]	-9.88
CC(C)(C)NC(=O)[C@@H]1C[C@@H]2CCCC[C@@H]2CN1C[C@@H](O)[C@H](Cc1ccccc1)NC(=O)[C@H](CC(N)=O)NC(=O)c1ccc2ccccc2n1 [Saquinavir mesylate]	0.0193
CCOC(=O)c1ncn2c1CN(C)C(=O)c1cc(F)ccc1-2 [Flumazenil]	-1.57

SMILES	startle response to 20-s acoustic pulses
CN1CCN(CCCN2c3ccccc3Sc3ccc(Cl)cc32)CC1 [Prochlorperazine dimaleate]	-7.34
Cc1cccc(C)c1OCC(C)N (stereo not given) [Mexiletine hydrochloride]	0.873
CCC(C)(C)C(=O)O[C@H]1C[C@@H](C)C=C2C=C[C@H](C)[C@H](CC[C@@H]3C[C@@H](O)CC(=O)O3)[C@H]21 [Simvastatin]	3.9
C[C@H]1O[C@H](O[C@H]2[C@H](O)[C@@H](O)[C@@H](O[C@H]3[C@H](O)[C@@H](O)C(O)O[C@@H]3CO)O[C@@H]2CO)[C@H](O)[C@@H](O)[C@@H]1N[C@H]1C=C(CO)[C@@H](O)[C@H](O)[C@H]1O (stereo not given in full) [Acarbose]	-6.81
COC(c1ccccc1)(c1ccccc1)[C@H](Oc1nc(C)cc(C)n1)C(=O)O [Ambrisentan]	5.96
COc1ccc(-c2ccc3cc(C(=O)O)ccc3c2)cc1C12CC3CC(CC(C3)C1)C2 [Adapalene]	0.11
COc1cc(Nc2c(C#N)cnc3cc(OCCCN4CCN(C)CC4)c(OC)cc23)c(Cl)cc1Cl [Bosutinib]	-0.606
COc1ccccc1OCCNCC(O)COc1cccc2[nH]c3ccccc3c12 (stereo not given) [Carvedilol]	4.96
COc1cccc2c1C(=O)c1c(O)c3c(c(O)c1C2=O)C[C@@](O)(C(=O)CO)C[C@@H]3O[C@H]1C[C@H](N)[C@H](O)[C@H](C)O1 [Doxorubicin hydrochloride]	3.62
CC(=O)O[C@H]1C(=O)[C@@]2(C)[C@H]([C@H](OC(=O)c3ccccc3)[C@]3(O)C[C@H](OC(=O)[C@H](O)[C@@H](NC(=O)c4ccccc4)c4ccccc4)C(C)=C1C3(C)C)[C@]1(OC(C)=O)CO[C@@H]1C[C@@H]2O [Taxol]	-0.529
CC(=O)S[C@@H]1CC2=CC(=O)CC[C@]2(C)[C@H]2CC[C@@]3(C)[C@@H](CC[C@@]34CCC(=O)O4)[C@H]12 [Spironolactone]	1.64
CN1CCC[C@@H]1Cc1c[nH]c2ccc(CCS(=O)(=O)c3ccccc3)cc12 [Eletriptan hydrobromide]	1.42
C[C@H]1C[C@@H]2[C@H]([C@@H](O)C[C@@]3(C)[C@H]2CC[C@]3(O)C(=O)CO)[C@@]2(C)C=CC(=O)C=C12 [Methylprednisolone]	-0.0848
CC[C@H](C)C(=O)O[C@H]1C[C@@H](C)C=C2C=C[C@H](C)[C@H](CC[C@@H]3C[C@@H](O)CC(=O)O3)[C@H]21 [Lovastatin]	-0.839
OCCN(CCO)c1nc(N2CCCCC2)c2nc(N(CCO)CCO)nc(N3CCCCC3)c2n1 [Dipyridamole]	6.96
Nc1cccc2c1CN(C1CCC(=O)NC1=O)C2=O (stereo not given) [Lenalidomide]	-5.01
N[C@@H]1[C@H]2CN(c3nc4c(cc3F)c(=O)c(C(=O)O)cn4-c3ccc(F)cc3F)C[C@@H]12 [Trovafloxacin mesylate]	-7.29
C[C@H](Cc1cc2c(c(C(N)=O)c1)N(CCCO)CC2)NCCOc1ccccc1OCC(F)(F)F [Silodosin]	2.96
C/C(O)=C(\C#N)C(=O)Nc1ccc(C(F)(F)F)cc1 [Teriflunomide]	-4.42
CC(=O)Nc1ccc(O)cc1 [Acetaminophen]	-1.63
